ST2 inh: inhibitors of human ST2 (IL1RL1) binding to IL-33, primary screen, biochemical, AlphaLISA. Interleukin-1 receptor-like 1 (Homo sapiens), Q01638. 2.3% of 78,000 active. AlphaLISA ST2-Fc/biotin-IL-33 interaction, 1 h. inhibition, % for hits at 17 µM; in the data active = inhibition above about 30%
Target sequence (Q01638 whole entry, looked up): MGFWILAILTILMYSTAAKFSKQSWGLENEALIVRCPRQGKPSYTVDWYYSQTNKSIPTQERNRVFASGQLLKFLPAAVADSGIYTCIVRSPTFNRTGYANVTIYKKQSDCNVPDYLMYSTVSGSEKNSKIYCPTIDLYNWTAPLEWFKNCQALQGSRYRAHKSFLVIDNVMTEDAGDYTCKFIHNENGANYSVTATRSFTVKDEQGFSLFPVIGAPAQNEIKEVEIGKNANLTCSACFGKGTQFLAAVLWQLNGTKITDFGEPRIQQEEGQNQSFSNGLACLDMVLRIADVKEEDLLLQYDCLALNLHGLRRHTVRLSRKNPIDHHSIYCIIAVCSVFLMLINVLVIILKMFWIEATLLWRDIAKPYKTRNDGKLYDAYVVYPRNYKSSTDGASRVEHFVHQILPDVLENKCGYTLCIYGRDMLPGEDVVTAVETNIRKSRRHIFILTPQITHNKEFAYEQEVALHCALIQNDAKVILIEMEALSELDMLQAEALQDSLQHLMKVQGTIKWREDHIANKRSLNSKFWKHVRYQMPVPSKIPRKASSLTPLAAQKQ
Large screens that a line does not name were inactive; ! = a repeat was not active. The full list was thinned out, with hits kept by preference.

Cc1c(N=Cc2cc([N+](=O)[O-])ccc2N2CCCC2)c(=O)n(-c2ccccc2)n1C	ST2 inh 36%
Cc1cc(C)nc(NC(=O)c2ccc(Cl)cc2Cl)c1	none
COc1ccc(-c2cc(C[C@H]3CNCC[C@H]3CC(=O)N3CCN(C(C)=O)CC3)no2)cc1	none
OCCn1c(-c2ccc(Cl)cc2)csc1=Nc1ccccc1	ST2 inh 61%
N#Cc1ccc(C(=O)Nc2ccc(-c3nc4ccccc4s3)cc2)cc1	ST2 inh 32%
O=C(CCc1ccco1)NCc1cccnc1-n1cnc2ccccc21	none
COc1ccc(NC(=O)c2ccc([N+](=O)[O-])cc2)c(OC)c1	none
CCN(CC)c1ccc(N=Cc2ccc(N(CC)CC)cc2O)cc1	ST2 inh 60.0%
O=C(Nc1ccc(F)c(Cl)c1)C1c2ccccc2C(=O)N2CCc3ccccc3C12 (stereo not given)	none
CN(C)c1ccc(-c2nc3cc(NC(=O)Cc4ccccc4)ccc3o2)cc1	none
COc1cccc2cc(C(=O)NC(C)=O)c(=Nc3ccc(C(F)(F)F)cc3)oc12	none
COc1ccc(CC2=NOC(C(=O)NCCC3COc4ccccc4O3)C2)cc1 (stereo not given)	none
Cc1nccn1-c1ccc(NC(=O)C2CCCN2C2CCSCC2)cc1 (stereo not given)	none
O=C(CC1SC(=O)N(c2ccccc2)C1=O)Nc1cccc(O)c1 (stereo not given)	none
Cc1cc2n(n1)C(c1ccc(Cl)cc1)CC(c1ccccc1)=N2 (stereo not given)	ST2 inh 30%!
OCCN=c1scc(-c2ccc(Br)cc2)n1-c1ccccc1	ST2 inh 39%
COCCNC(=O)C[C@@H]1O[C@H](CNC(=O)NC2CCCCC2)[C@@H](O)[C@H]1O	none
COc1cc2oc(-c3ccccc3)cc(=O)c2c(O)c1OC	none
COc1ccc(OC)c(S(=O)(=O)N2CCN(c3cc(-c4cccc(F)c4)ncn3)CC2)c1	none
COc1cc(CN2CCCCCC2)c([N+](=O)[O-])cc1OC	none
CCNC(=O)N1CC[C@H]2CC(=O)N(CCN3CCNC3=O)CC[C@H]2C1	none
C=CCn1c(C)csc1=Nc1ccc(S(=O)(=O)Nc2nc(C)cc(C)n2)cc1	none
CCOC(=O)C1C(=O)C=C(c2ccco2)CC1c1cccs1 (stereo not given)	none
O=C(NCCNc1ccc(Cl)cc1[N+](=O)[O-])c1ccc(Br)o1	none
O=C(Nc1ccc(Cl)cc1[N+](=O)[O-])c1cccs1	ST2 inh 33.0%
CN1C[C@@H](NS(=O)(=O)c2ccccc2)C[C@H]1c1nc(-c2ccc(Cl)cc2)no1	none
O=C(Nc1ccc(-c2nc3ccccc3c(=O)o2)cc1)c1ccc(Cl)cc1	none
COc1cc(NC(=O)c2c(-c3c(F)cccc3Cl)noc2C)c(OC)cc1Cl	none
CC1(C)CC(NC2CC(C)(C)NC(C)(C)C2)CC(C)(C)N1	none
O=C(CCNCC1(c2cccc(F)c2)CCOCC1)Nc1cccnc1	none
Cc1ccc(Cl)cc1NC(=O)c1ccc([N+](=O)[O-])c(C)c1	none
COc1ccc(-c2cc(C[C@H]3CNCC[C@H]3CC(=O)N3CCN(c4ccccc4)CC3)no2)cc1	none
CC1CC(=O)C2=C(C1)OC(N)=C(C#N)C2c1ccco1 (stereo not given)	none
COc1ccc(C)cc1NC(=O)C1c2cc(OC)c(OC)cc2C(=O)N(C)C1c1cccs1 (stereo not given)	none
COc1ccc(C2(C(=O)Nc3ccccc3C)CCCC2)cc1OC	none
CSc1nc2c(c(=O)[nH]1)C(c1ccc(Cl)cc1)C1=C(CC(C)(C)CC1=O)N2 (stereo not given)	none
CN1CCN(c2cc(NCCCc3nc4ccccc4[nH]3)nc(N)n2)CC1	none
CCOC(=O)C1(C/C=C/c2ccccc2)CCCN(C(=O)C(=O)c2ccccc2)C1 (stereo not given)	none
O=C1CCC(=O)N(O)CCCCCNC(=O)CCC(=O)N(O)CCOCCNC(=O)CCC(=O)N(O)CCCCCN1	none
O=C1N(CCc2ccccc2)C[C@@H]2C[C@@H](c3cnc(-c4ccccc4)s3)N3CCC[C@@]123	none
CCOc1cccc(/C=C/c2ccc3cccc(O)c3n2)c1OC	ST2 inh 54.0%
CCOc1ccccc1N1CCN(C2CC(=O)N(c3ccccc3)C2=O)CC1 (stereo not given)	none
CCc1cc2c(=O)c(-c3nc4ccccc4s3)c(C)oc2cc1O	none
Cc1ccc(C(=O)n2nc(C)c(Sc3ccccc3)c2C)cc1	none
O=[N+]([O-])C=C(c1ccccc1)c1ccccc1	ST2 inh 39.0%
COc1ccc(C2=C/C(=C\c3ccc(C)o3)C(=O)O2)cc1	none
COc1ccccc1N1C(=O)CC(N2CCOCC2)C1=O (stereo not given)	none
Cc1ccc(S(=O)(=O)Cc2noc([C@@H]3C[C@@H](O)CN3Cc3c[nH]c4ccccc34)n2)cc1	none
N#CC1=C(N)Oc2nc[nH]c(=O)c2C1c1ccccc1Cl (stereo not given)	ST2 inh 94%
CC(C)c1cccc(OCCN2CCNCC2)c1	none
Cc1ccc(-c2csc(NC(=O)CCCC(=O)O)n2)c(C)c1	none
CSc1nnc(CC2CCN(C(=O)CN(C)Cc3cccnc3)CC2)n1C	none
O=C(c1c(-c2ccccc2)oc2ccc(O)cc12)N1CCCCC1	none
COc1ccc(C2C(C(=O)NCc3ccco3)c3cc(OC)c(OC)cc3C(=O)N2C)cc1 (stereo not given)	none
CCOC(=O)c1sc(=Nc2ccccc2)n(Cc2ccccc2)c1C	none
CC(C)Oc1ccc(C(O)=C2C(=O)C(=O)N(c3nccs3)C2c2ccc([N+](=O)[O-])cc2)cc1 (stereo not given)	ST2 inh 35.0%
CCOc1cc(C2C3=C(Nc4c2c(=O)n(C)c(=O)n4C)c2ccccc2C3=O)ccc1O (stereo not given)	none
O=C(Nc1ccc(S(=O)(=O)Nc2ncccn2)cc1)c1cnc2n(c1=O)CCS2	none
O=C1CCCN2N=C(SCc3ccc(F)cc3)SC2=N1	none
Cn1cc(CC(=O)NCCC2=CCCCC2)c2ccccc21	none
COc1ccc(/C=C2/OC(=O)c3c2cc(C)[nH]c3=O)cc1OC	none
O=C1/C(=C/c2ccsc2)CS/C1=C\c1ccsc1	ST2 inh 39%
Cc1ccc(S(=O)(=O)Cc2noc([C@@H]3C[C@@H](O)CN3Cc3ccccc3[N+](=O)[O-])n2)cc1	ST2 inh 31%
CCOc1ccc(/C=C2\N=C(c3cc([N+](=O)[O-])cc([N+](=O)[O-])c3)OC2=O)cc1	ST2 inh 40%
Cc1ccc(-c2nnc3s/c(=C\c4ccc([N+](=O)[O-])cc4)c(=O)n23)cc1	none
COCCN(CCOC)CC[C@@H]1CC[C@H](O)[C@@H](C(=O)Nc2ccccc2)O1	ST2 inh 38.0%
Cc1cc2nc(Cc3ccccc3C(F)(F)F)c(=O)n(C)c2cc1C	none
COC(=O)C1=C(NC(=O)c2cc(C)cc(C)c2)CCS1	ST2 inh 50.0%
Clc1ccc(-c2csc(=Nc3ccccc3)n2CCCN2CCOCC2)cc1	ST2 inh 64.0%
COc1cc(CN2CCN(Cc3ccccc3)CC2)c([N+](=O)[O-])cc1OC	none
COc1cc(/C=C2/C=C(c3ccccc3)OC2=O)cc(OC)c1OC	ST2 inh 61.0%
COc1cccc(-c2ncnn2-c2sc3c(c2C#N)CCCCC3)c1OC	none
CCOc1ccc(N(CC(=O)NCc2ccccn2)S(=O)(=O)c2ccc(C)cc2)cc1	none
CC(=O)c1ccc(N2CN=c3s/c(=C\c4cccc([N+](=O)[O-])c4)c(=O)n3C2)cc1	none
COc1ccc2c(c1)sc(=NC(=O)CSCC(=O)N1CCN(c3ccccc3)CC1)n2C	none
COc1cccc2cc(-c3nc(-c4ccc(Br)cc4)cs3)c(=O)oc12	none
CC(=O)Oc1ccc2c(=O)c(-c3ccc4c(c3)OCCCO4)c(C)oc2c1C	none
COc1ccc(C2SCCN2S(=O)(=O)c2ccc(-c3ccccc3)cc2)cc1[N+](=O)[O-] (stereo not given)	none

Assay outcomes as filed in PubChem BioAssay.
